Holding throughout (assay): yeast three-hybrid, YBZ-1, SC-Leu-His + 0.5 mM 3-AT, 4 days
Settings in all cases: tags: N-Gal4 AD-HA kept; label: inside an RPR1-promoter hybrid RNA with tandem MS2 sites; ssRNA

The target in one experiment is PUM1 PUF domain R3-NSL (Homo sapiens, UniProt Q14671 828-1176, C935N;R936S;Q939L). Put shortly: (§1)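 The interaction score is the log change in variant frequency from input to selection. Scores were computed in log2 with a pseudocount of 1 for absent variants, using Illumina sequencing of PCR-amplified repeat regions. The input came from four days on SC-Leu and the selection from four days on SC-Leu-His + 0.5 mM 3-AT. The cells were strain YBZ-1 (LexA–MS2 coat fusion, HIS3 reporter) co-expressing Pumilio-1 PUF domain libraries and matching RNA elements from a centromeric plasmid.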

In another experiment the target is PUM1 PUF domain R5-KGC (Homo sapiens, UniProt Q14671 828-1176, C1007K;R1008G;Q1011C). A digest of the protocol: as §1
The target in the next experiment is PUM1 PUF domain R7-GWD (Homo sapiens, UniProt Q14671 828-1176, S1079G;N1080W;E1083D). A digest of the protocol:
as §1

A further experiment deals with PUM1 PUF domain R8-PYA (Homo sapiens, UniProt Q14671 828-1176, N1122P;Q1126A). Put shortly:
as §1

Another experiment concerns the target PUM1 PUF domain R4-RHS (Homo sapiens, UniProt Q14671 828-1176, N971R;Q975S). A digest of the protocol: as §1
The target in another experiment is PUM1 PUF domain R3-IYG (Homo sapiens, UniProt Q14671 828-1176, C935I;R936Y;Q939G). Put shortly: as §1
In the next experiment the target is PUM1 PUF domain R3-RMR (Homo sapiens, UniProt Q14671 828-1176, C935R;R936M;Q939R). A digest of the protocol: as §1
The target of another experiment is PUM1 PUF domain R5-RPN (Homo sapiens, UniProt Q14671 828-1176, C1007R;R1008P;Q1011N). A digest of the protocol: as §1
A further experiment addresses PUM1 PUF domain R5-KTS (Homo sapiens, UniProt Q14671 828-1176, C1007K;R1008T;Q1011S). A digest of the protocol: as §1
The next experiment deals with PUM1 PUF domain R1-RAV (Homo sapiens, UniProt Q14671 828-1176, S863R;R864A;Q867V). A digest of the protocol:
as §1

The target of a further experiment is PUM1 PUF domain R1-GWR (Homo sapiens, UniProt Q14671 828-1176, S863G;R864W;Q867R). A digest of the protocol:
as §1

Another experiment concerns the target PUM1 PUF domain R1-TIE (Homo sapiens, UniProt Q14671 828-1176, S863T;R864I;Q867E). Put shortly: as §1
The target of another experiment is PUM1 PUF domain R7-SHP (Homo sapiens, UniProt Q14671 828-1176, N1080H;E1083P). A digest of the protocol: as §1
In the next experiment the target is PUM1 PUF domain R7-SRP (Homo sapiens, UniProt Q14671 828-1176, N1080R;E1083P). Put shortly: as §1
The next experiment addresses PUM1 PUF domain R5-RHD (Homo sapiens, UniProt Q14671 828-1176, C1007R;R1008H;Q1011D). Put shortly: as §1
For the next experiment, the target named is T1, PUM1 PUF domain R6-TFC (Homo sapiens, UniProt Q14671 828-1176, N1043T;Y1044F;Q1047C).
T1 sequence: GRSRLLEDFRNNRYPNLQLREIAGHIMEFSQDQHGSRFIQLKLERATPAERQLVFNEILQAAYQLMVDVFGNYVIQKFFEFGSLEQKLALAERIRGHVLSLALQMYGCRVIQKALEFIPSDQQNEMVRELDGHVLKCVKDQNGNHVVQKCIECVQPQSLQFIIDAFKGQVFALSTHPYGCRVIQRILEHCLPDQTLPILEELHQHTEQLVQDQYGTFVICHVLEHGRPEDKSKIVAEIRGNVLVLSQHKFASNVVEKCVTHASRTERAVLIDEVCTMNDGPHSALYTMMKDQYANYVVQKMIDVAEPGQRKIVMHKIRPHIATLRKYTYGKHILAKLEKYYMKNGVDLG
Put shortly: as §1

A further experiment addresses PUM1 PUF domain R8-FHR (Homo sapiens, UniProt Q14671 828-1176, N1122F;Y1123H;Q1126R). Put shortly: as §1

Chain of PUM1 PUF domain R3-RMR (Q14671 828-1176 C935R/R936M/Q939R): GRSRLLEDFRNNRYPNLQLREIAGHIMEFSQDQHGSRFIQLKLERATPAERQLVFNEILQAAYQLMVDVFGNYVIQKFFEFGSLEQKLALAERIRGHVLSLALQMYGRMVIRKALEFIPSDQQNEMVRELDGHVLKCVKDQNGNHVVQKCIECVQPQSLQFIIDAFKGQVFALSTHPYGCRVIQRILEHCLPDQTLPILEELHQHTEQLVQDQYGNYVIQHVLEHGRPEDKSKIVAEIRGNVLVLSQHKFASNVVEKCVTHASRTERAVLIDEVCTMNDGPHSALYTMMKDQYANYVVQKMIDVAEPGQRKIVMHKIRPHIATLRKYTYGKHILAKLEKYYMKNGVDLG
Chain of PUM1 PUF domain R5-KTS (Q14671 828-1176 C1007K/R1008T/Q1011S): as the sequence (Q14671 828-1176 C935R/R936M/Q939R) above, with R108C, M109R, R112Q, C180K, R181T, Q184S counted along it
Chain of PUM1 PUF domain R5-KGC (Q14671 828-1176 C1007K/R1008G/Q1011C): as the sequence (Q14671 828-1176 C935R/R936M/Q939R) above, with R108C, M109R, R112Q, C180K, R181G, Q184C counted along it
Chain of PUM1 PUF domain R1-RAV (Q14671 828-1176 S863R/R864A/Q867V): as the sequence (Q14671 828-1176 C935R/R936M/Q939R) above, with S36R, R37A, Q40V, R108C, M109R, R112Q counted along it
Chain of PUM1 PUF domain R1-GWR (Q14671 828-1176 S863G/R864W/Q867R): as the sequence (Q14671 828-1176 C935R/R936M/Q939R) above, with S36G, R37W, Q40R, R108C, M109R, R112Q counted along it
Chain of PUM1 PUF domain R5-RPN (Q14671 828-1176 C1007R/R1008P/Q1011N): as the sequence (Q14671 828-1176 C935R/R936M/Q939R) above, with R108C, M109R, R112Q, C180R, R181P, Q184N counted along it
Chain of PUM1 PUF domain R3-NSL (Q14671 828-1176 C935N/R936S/Q939L): as the sequence (Q14671 828-1176 C935R/R936M/Q939R) above, with R108N, M109S, R112L counted along it
Chain of PUM1 PUF domain R7-SHP (Q14671 828-1176 N1080H/E1083P): as the sequence (Q14671 828-1176 C935R/R936M/Q939R) above, with R108C, M109R, R112Q, N253H, E256P counted along it
Chain of PUM1 PUF domain R7-GWD (Q14671 828-1176 S1079G/N1080W/E1083D): as the sequence (Q14671 828-1176 C935R/R936M/Q939R) above, with R108C, M109R, R112Q, S252G, N253W, E256D counted along it

“GGCUAGAACUAGUGGAUCCCCCGGCGCCCGGCGGCUCGAGCCCGGGUAAGUGUAAAUAGUCUGCAUGCCGCCGGGCGCCAUGCCUGCAGGUCGACUCUAGAAAACAUG”: the binding signal with PUM1 PUF domain R3-NSL is 2.4 log2 enrichment (interaction score); in the experiment with PUM1 PUF domain R5-KGC it was 1.52 log2 enrichment (interaction score); with PUM1 PUF domain R7-GWD it was 2.68 log2 enrichment (interaction score); in the experiment with PUM1 PUF domain R8-PYA it was 2.27 log2 enrichment (interaction score); with PUM1 PUF domain R4-RHS, 2.87 log2 enrichment (interaction score); in the experiment with PUM1 PUF domain R3-IYG it was 4.83 log2 enrichment (interaction score).
With “GGCUAGAACUAGUGGAUCCCCCGGCGCCCGGCGGCUCGAGCCCGGGUAAGUGUAAUUAGUCUGCAUGCCGCCGGGCGCCAUGCCUGCAGGUCGACUCUAGAAAACAUG”, in the experiment with PUM1 PUF domain R3-RMR, the binding signal was 4.19 log2 enrichment (interaction score).
The same measure, in the same setting: for “GGCUAGAACUAGUGGAUCCCCCGGCGCCCGGCGGCUCGAGCCCGGGUAAGUGUAAGUAGUCUGCAUGCCGCCGGGCGCCAUGCCUGCAGGUCGACUCUAGAAAACAUG” the value was 1.31 log2 enrichment (interaction score).
For “GGCUAGAACUAGUGGAUCCCCCGGCGCCCGGCGGCUCGAGCCCGGGUAAGUGUUAAUAGUCUGCAUGCCGCCGGGCGCCAUGCCUGCAGGUCGACUCUAGAAAACAUG”, the binding signal in the experiment with PUM1 PUF domain R5-KGC was 3.36 log2 enrichment (interaction score); with PUM1 PUF domain R5-RPN, 3.03 log2 enrichment (interaction score); in the experiment with PUM1 PUF domain R5-KTS it was 1.52 log2 enrichment (interaction score).
As for “GGCUAGAACUAGUGGAUCCCCCGGCGCCCGGCGGCUCGAGCCCGGGUAAGUGUAAAUUGUCUGCAUGCCGCCGGGCGCCAUGCCUGCAGGUCGACUCUAGAAAACAUG”, the binding signal with PUM1 PUF domain R1-RAV is 2.63 log2 enrichment (interaction score); in the experiment with PUM1 PUF domain R1-GWR, 4.28 log2 enrichment (interaction score); with PUM1 PUF domain R1-TIE, 4.28 log2 enrichment (interaction score).
Turning to “GGCUAGAACUAGUGGAUCCCCCGGCGCCCGGCGGCUCGAGCCCGGGUAAGUGUAAAUCGUCUGCAUGCCGCCGGGCGCCAUGCCUGCAGGUCGACUCUAGAAAACAUG”, the binding signal is 0.85 log2 enrichment (interaction score) with PUM1 PUF domain R1-RAV and 7.05 log2 enrichment (interaction score) with PUM1 PUF domain R1-GWR.
Turning to “GGCUAGAACUAGUGGAUCCCCCGGCGCCCGGCGGCUCGAGCCCGGGUAAGUGUCAAUAGUCUGCAUGCCGCCGGGCGCCAUGCCUGCAGGUCGACUCUAGAAAACAUG”, in the experiment with PUM1 PUF domain R5-KTS, the binding signal is 2.89 log2 enrichment (interaction score).
Turning to “GGCUAGAACUAGUGGAUCCCCCGGCGCCCGGCGGCUCGAGCCCGGGUAAGUCUAAAUAGUCUGCAUGCCGCCGGGCGCCAUGCCUGCAGGUCGACUCUAGAAAACAUG”, in the experiment with PUM1 PUF domain R7-SHP, the binding signal is 3.63 log2 enrichment (interaction score).
In the case of “GGCUAGAACUAGUGGAUCCCCCGGCGCCCGGCGGCUCGAGCCCGGGUAAGUUUAAAUAGUCUGCAUGCCGCCGGGCGCCAUGCCUGCAGGUCGACUCUAGAAAACAUG”, the binding signal with PUM1 PUF domain R7-SRP was 3.52 log2 enrichment (interaction score).
Take “GGCUAGAACUAGUGGAUCCCCCGGCGCCCGGCGGCUCGAGCCCGGGUAAGUGUGAAUAGUCUGCAUGCCGCCGGGCGCCAUGCCUGCAGGUCGACUCUAGAAAACAUG”: the binding signal with PUM1 PUF domain R5-RHD is 5.63 log2 enrichment (interaction score).
With “GGCUAGAACUAGUGGAUCCCCCGGCGCCCGGCGGCUCGAGCCCGGGUAAGUGAAAAUAGUCUGCAUGCCGCCGGGCGCCAUGCCUGCAGGUCGACUCUAGAAAACAUG”, the binding signal with PUM1 PUF domain R6-TFC was 5.07 log2 enrichment (interaction score).
Take “GGCUAGAACUAGUGGAUCCCCCGGCGCCCGGCGGCUCGAGCCCGGGUAAGUGUACAUAGUCUGCAUGCCGCCGGGCGCCAUGCCUGCAGGUCGACUCUAGAAAACAUG”: the binding signal in the experiment with PUM1 PUF domain R4-RHS is 2.12 log2 enrichment (interaction score).
On to “GGCUAGAACUAGUGGAUCCCCCGGCGCCCGGCGGCUCGAGCCCGGGUAAGUGUAACUAGUCUGCAUGCCGCCGGGCGCCAUGCCUGCAGGUCGACUCUAGAAAACAUG”, for which the binding signal with PUM1 PUF domain R3-IYG is 0.48 log2 enrichment (interaction score).
As for “GGCUAGAACUAGUGGAUCCCCCGGCGCCCGGCGGCUCGAGCCCGGGUAAGCGUAAAUAGUCUGCAUGCCGCCGGGCGCCAUGCCUGCAGGUCGACUCUAGAAAACAUG”, the binding signal in the experiment with PUM1 PUF domain R8-FHR is 3.71 log2 enrichment (interaction score).

(Values after paper PMC8384837, “Expanding the binding specificity for RNA recognition by a PUF domain”.)
